p53ts 39C tox: p53ts cell cytotoxicity, nonpermissive temperature; 130,000 tested, 1.5% active; H1299-p53A138V viability at 39C, ATP luminescence, 24 h; AID 902; Potency, µM (series often up to 46.1 µM), for inactives: top-dose activity change, negative = cell killing, hits mostly cytotoxic; note: % is set by controls: 0 for no effect and ±100 for the full control effect; nearly all actives have a fitted effect of over 55% in size
p53ts 32C tox: kills p53ts cells at the permissive temperature. Potency, µM (highest dose often 46.1 µM), without a hit: at the highest dose activity change, negative = cytotoxicity, usual class: cytotoxic. H1299-p53A138V at 32C, ATP luminescence viability, 24 h. 130,000 tested, 0.93% active. AID 924;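 note: 0% = DMSO and -100% = full killing by reference compound; nearly all actives have a fitted effect of over 55% in size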
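Cells: H1299 p53ts (A138V), 600/well, pre-incubated 16–30 h at 37C. Cpd up to 46 uM, 24 h, 32C. Readout: ATPlite luminescence, 20 min RT. Normalization: DMSO vs tamoxifen 100 uM. AC50 by Hill equation.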
IkB sig inh: inhibitors of IkB signaling in ABC-DLBCL cells. Potency, µM (highest dose often 57.1 µM), without a hit: top-dose IkBa stabilization activation. 110,000 tested, 0.04% active. ABC-DLBCL IkBa-CBG/CBR dual luciferase ratio, 4 h; response scale: scaled: untreated 0%, proteasome inhibitor 100%; active = well fitted curve in the direction sought with a large enough effect in the signal ratio, not every such curve was filed as active; inconclusive = small, poorly fitted or top-dose-only effect, or a change in a side signal; the % refers to the signal ratio;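 note: the direction sought is a rising ratio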
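In this assay, an IκBα–CBG68 fusion accumulates when IKK-driven degradation is blocked; native CBR normalizes for cell number. OCI-Ly3 cells were treated 4 h with compound and doxycycline, then green and red light read after Chroma-Glo addition.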
Peg3 imprint: inducers of genomic imprint erasure in mouse ES cells | Potency, µM (top dose mostly 60.7 µM), without a hit: at the top dose activity change, positive = activation, actives largely listed as activators | 110,000 tested, 0.02% active | mouse ES Peg3-LacZ reporter, beta-gal luminescence, 40 h
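Readout: BetaGlo luminescence (5 min, room temp) for LacZ from the normally silent maternal Peg3 allele in female Peg3LacZ-Neo ES cells. Cells 300/well, 40 h, 37C, 5% CO2. Data normalized per plate to negative controls.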
Starred values were filed as active, the others as inactive; ? = inconclusive; . = no result given; [ ] = another dose, or the depositor's remark. In the library only some 1.8% were active in any assay of this set; here they are far more common. Unless noted, calls come from the whole dose curve; as a rule, active = well fitted curve in the direction sought with a large enough effect; inconclusive = small, poorly fitted or top-dose-only effect, or another doubt; inactive = no such curve, though single readings can be large; an effect the other way counts as inactive or inconclusive. Potency is the fitted concentration of half-maximal effect.

SMILES	p53ts 39C tox	p53ts 32C tox	IkB sig inh	Peg3 imprint
CCOC(=O)c1nn(-c2ccc3c(c2)CCN3C(C)=O)cc1O	3.98µM*	5.01µM*	0.1%	-64.2%
Oc1c(C(Nc2nc3ccccc3s2)c2ccco2)ccc2cccnc12 (configuration not stated)	?	0.5%	?	-34.3%
Cc1cc(C)nc(Nc2ccc(N3CCCC3)cc2)n1	-23.4%	-21.4%	0.7%	-30.9%
Cc1ccc(C2=Nc3ccccc3N(CC(=O)NCc3ccc(F)cc3)C(=O)C2)cc1C	10µM*	-14.2%	-3.2%	-14.4%[10.9 µM]
COc1ccc2c(c1)Cc1sc(NC(=O)c3cccc(Cl)c3)nc1-2	25.1µM*	?	-1.9%	11.1%[10.9 µM]
CCN(c1ccccc1)S(=O)(=O)c1nnc(NC(=O)c2cccs2)s1	1.26µM*	1µM*	-143.5%	-84.9%[10.9 µM]
Clc1ccccc1-c1nc(-c2cccnc2)no1	12.6µM*	10µM*	2.2%	-71.0%
CC1=C(C(=O)Nc2ccccc2)C(c2ccc(F)cc2)n2nc(SCc3cc(C)ccc3C)nc2N1 (configuration not stated)	-11.8%	4.0%	0.1%	?
Cc1ccc(Oc2coc3cc(OCC(=O)NC4CCCCC4)ccc3c2=O)cc1	-9.2%	-1.8%	3.3%	-11.3%[10.9 µM]
COc1ccccc1-c1cc(C(=O)NCc2ccccc2)c2c(-c3ccc(C)cc3)[nH]nc2n1	-5.4%	7.1%	1.2%	-16.4%[10.9 µM]
COc1ccc(-c2cc(C(=O)NCCc3ccccc3)c3c(-c4ccccc4)[nH]nc3n2)cc1OC	12.6µM*	?	7.8%	-2.8%[10.9 µM]
Cc1ccc(C(C)C)c(OCC(=O)Nc2cc(-c3nc4ccccc4[nH]3)ccc2C)c1	10µM*	?	?	-9.5%[10.9 µM]
CCOC(=O)CSc1nc2c(sc3ccccc32)c(=O)n1CCc1ccccc1	-17.4%	-3.4%	?	-14.3%[10.9 µM]
COc1ccc(OC)c(CNC(=O)c2cc(-c3ccc(Cl)s3)nc3ccccc23)c1	-6.9%	1.5%	?	-6.3%[10.9 µM]
CC(CNC(=O)c1ccc2c(c1)nc1n2CCCCC1)c1ccccc1 (configuration not stated)	12.6µM*	?	?	-12.3%[10.9 µM]
COc1ccccc1C(=O)Nc1c(C(=O)NC(C)(C)C)oc2ccccc12	-15.3%	-0.9%	-0.4%	-8.7%[10.9 µM]
CCCn1nnc(NC(=O)COc2ccccc2Cl)n1	8.6%	1.3%	-4.5%	-13.8%
COc1ccc2nc(NC(=O)c3cc(=O)c4ccccc4o3)sc2c1	10µM*	?	?	-8.7%[10.9 µM]
CCc1ccc(C2CC(=O)c3c([nH]c(C(=O)OCCOc4ccccc4)c3C)C2)cc1 (configuration not stated)	12.6µM*	?	-0.8%	-27.2%[10.9 µM]
CCC(=O)C1=C(c2ccc(F)cc2)N(C(=O)CC)n2cnnc2S1	66.3%	8.6%	?	-36.4%[10.9 µM]
CCOc1ccc(C2CC(=O)c3c([nH]c(C(=O)OCCOc4ccccc4)c3C)C2)cc1 (configuration not stated)	?	?	-3.5%	-22.4%[10.9 µM]
CC1=C(\C=C/C(C)=C/C=C\C(C)=C\C(=O)O)C(C)(C)CCC1	4.6%	21.6%	?	-21.7%
COc1ccc2nc(N3CCCC(C(=O)NCCCN4CCN(C)CC4)C3)sc2c1 (configuration not stated)	10µM*	12.6µM*	0.8%	17.5%
CN1C=CC(=C2C(=O)c3ccccc3C2=O)C=C1	10µM*	12.6µM*	-0.1%	-88.0%
CCn1c(CN2CCCCCC2=O)nnc1SCc1cnc(-c2ccccc2)s1	-4.0%	1.6%	2.9%	-20.3%
SMILES	p53ts 39C tox	p53ts 32C tox	IkB sig inh	Peg3 imprint
CC1CCN(CC[C@H]2CCCN2S(=O)(=O)c2cccc(O)c2)CC1	1.1%	2.1%	-0.1%	-9.9%
Cc1oc2ncnc(N3CCOCC3)c2c1C(=O)N(Cc1ccccc1)C(C)C	5.7%	11.4%	0.9%	5.5%[10.9 µM]
CCN(c1ccc(C)cc1)S(=O)(=O)c1nnc(NC(=O)c2cccs2)s1	-5.7%	-3.6%	?	5.5%[10.9 µM]
Cc1ccc(-n2nc(C(=O)Nc3ccc(Cl)cn3)c3c4ccccc4n(C)c3c2=O)cc1	-14.4%	3.8%	0.8%	10.7%[10.9 µM]
Nn1c(COc2ccccc2)nnc1SC(F)F	-0.3%	6.3%	-1.0%	3.98µM*
Cn1c2ccccc2c2c(C(=O)N3CCN(c4cccc(C(F)(F)F)c4)CC3)cn(C3CCCCC3)c(=O)c21	5.6%	23.0%	3.0%	13.2%[10.9 µM]
O=C(Nc1cccs1)Nc1cc(C(F)(F)F)ccc1Cl	25.1µM*	-13.6%	?	-18.3%[10.9 µM]
CCCC[C@@H]1C[C@H]1C(NC(=O)c1ccccc1)c1ccccc1 (some centres not stated)	-7.0%	15.0%	.	-16.0%
CCN1CCN(c2cc(C)c3cc(NC(=O)c4cnccn4)ccc3n2)CC1	3.8%	-0.8%	-1.3%	4.1%
CC(=O)c1ccc(NC(=O)COc2ccccc2-c2nc(-c3cccc(C)c3)no2)cc1	-14.1%	-7.5%	2.1%	-10.6%[10.9 µM]
Cn1cc(C(=O)N2CCN(c3cccc(C(F)(F)F)c3)CC2)c2c3ccccc3n(C)c2c1=O	12.6µM*	-5.0%	?	-3.1%[10.9 µM]
COc1ccc(CNC(=O)c2cc(-c3ccc(Br)s3)nc3ccccc23)cc1	10µM*	-5.5%	0.9%	3.5%[10.9 µM]
CCOc1ccc(-n2c(=O)c3c4c(sc3n(Cc3cc(=O)n5cc(Cl)ccc5n3)c2=O)CCC4)cc1	30.6%	6.3%	0.8%	-2.0%[10.9 µM]
CCCN(CCC)CCNC(=O)C1CCN(c2nc3ccc(CC)cc3s2)CC1	?	12.6µM*	?	-11.6%[10.9 µM]
CN(c1ccccc1)S(=O)(=O)c1nnc(NC(=O)C2CCCCC2)s1	15.8µM*	7.94µM*	-1.1%	-23.5%[10.9 µM]
CCCCNC(=O)C(CC)Sc1nnc(-c2cccc(F)c2)c(-c2cccc(F)c2)n1 (configuration not stated)	18.1%	22.9%	?	-9.9%[10.9 µM]
FC(F)(F)c1cccc(Nc2c3c(nc4ccc(Cl)cc24)CCC3)c1	12.6µM*	11.2µM*	?	10.5%[10.9 µM]
O=C1c2[nH]nc(-c3ccc(Br)cc3)c2C(c2cccc(O)c2)N1c1ccc(Cl)cc1 (configuration not stated)	15.8µM*	?	?	3.1%[10.9 µM]
CCOc1ccc(-c2cc(C(=O)NCCc3ccc(OC)c(OC)c3)c3c(-c4ccc(F)cc4)[nH]nc3n2)cc1	?	-24.3%	-1.5%	-19.7%[10.9 µM]
CC1CC(C)(C)Nc2ccc(OC(=O)c3ccco3)cc21 (configuration not stated)	10µM*	15.8µM*	?	-53.8%
Cc1cc(Nc2ccc(N=Nc3ccc(O)c4ncccc34)cc2)nc(C)n1	-5.5%[9.22 µM]	-0.6%[9.22 µM]	9.7%[11.4 µM]	-12.4%[10.9 µM]
Cc1ccc2[nH]c(=O)c(CN(CCc3ccccc3)C(c3nnnn3Cc3ccco3)C(C)C)cc2c1 (configuration not stated)	-10.4%	-15.0%	?	-19.2%
CCn1cc(Cl)c(C(=O)Nc2nc3ccccc3n2CCN2CCCCC2)n1	-3.7%	-4.6%	0.0%	14.8%
CCCCSc1nnc2n(-c3cccc(C)c3)c(=O)c3c4c(sc3n12)CCCC4	-0.6%	12.3%	?	-17.6%[10.9 µM]
CC1=CC(=C2C(=O)c3ccccc3C2=O)C=C(C)O1	-10.2%	-11.5%	-1.5%	-20.2%
CCS(=O)(=O)c1ncc(Cl)c(C(=O)Nc2ccc(S(=O)(=O)N(C)c3ccccc3)cc2)n1	3.16µM*	?	?	-41.0%[10.9 µM]
O=C(Nc1ccc(N2CCOCC2)cc1)c1ccncc1	11.1%	-7.5%	.	.
CCCCCNC(=O)c1ccc2c(c1)nc(C)n2-c1cccc(C)c1	20µM*	13.4%	-0.9%	-8.8%[10.9 µM]
O=C(Cc1ccc(Cl)cc1)Nc1ccc2oc(-c3ccccc3F)nc2c1	-19.1%	-21.8%	0.3%	-18.3%[10.9 µM]

Compound activity (PubChem BioAssay)
